According to PubChem BioAssay AID651660 (Broad Institute, 2012):
“And” between values parts separate entries of the source, which are not always exact repeats. Equal values may be shown once. Among all 1,900 compounds or so, about 15 (0.8%) were called active. Shown is part of a subset that was picked to be rich in actives. Values without a mark were called inactive.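 The calls were made as follows: active = every replicate shows at least 50% inhibition; inconclusive = mean inhibition at least 50% but some replicate below; inactive = the rest.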

biological target: DNA repair protein RAD52 homolog (Homo sapiens) (UniProt P43351); experiment: inhibition of RAD52-mediated strand annealing – biochemical, FRET, single point, primary screen (AID 651660); settings: Recombinant RAD52 ssDNA annealing, FRET fluorescence, 30 min; at 18.7 µM; hits give high values;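 also: 0% = median of neutral control wells and 100% = median of positive control wells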
Sequence (P43351 whole entry, looked up): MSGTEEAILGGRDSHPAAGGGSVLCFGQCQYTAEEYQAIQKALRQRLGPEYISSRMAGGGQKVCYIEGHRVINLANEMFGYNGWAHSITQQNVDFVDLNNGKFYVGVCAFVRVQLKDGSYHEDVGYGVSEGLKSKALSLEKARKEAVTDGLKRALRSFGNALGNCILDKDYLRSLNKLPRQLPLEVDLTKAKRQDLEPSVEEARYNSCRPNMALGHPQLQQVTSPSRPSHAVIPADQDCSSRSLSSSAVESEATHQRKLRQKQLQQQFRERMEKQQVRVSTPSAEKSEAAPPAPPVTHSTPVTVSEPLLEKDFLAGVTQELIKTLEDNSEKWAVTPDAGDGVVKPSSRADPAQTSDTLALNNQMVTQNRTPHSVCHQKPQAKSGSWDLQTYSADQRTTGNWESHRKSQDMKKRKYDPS

First: O=C(CNC(=O)OCc1ccccc1)NC1CCCCCC1
Second: CSCC[C@H](NC(=O)NC1CCCC1)C(=O)O
The inhibition of the first is higher: 0.625% for the first, -5.4% for the second.

Compared with `CC(C)OC(=O)C1C2C=CC3(CN(CC4CCCO4)C(=O)C13)O2` (stereo unspecified), `COc1ccc(C(=O)C2CCCCC2=O)cc1` (stereo unspecified) is lower in inhibition: -7.36% for the first, -11.5% for the second.

First: O=C(O)c1ccc(-c2ccc(O)c(F)c2)cc1
Second: O=C(c1ccc(-c2ccccc2)c(F)c1)C1CCCN(C(=O)c2cncs2)C1 (stereo unspecified)
The inhibition of the first is higher: -3.36% for the first, -5.72% for the second.

Compared with `Cc1ncc(C(=O)O)c(C(=O)O)c1N`, `O=C(O)CCCNc1ccc(S(=O)(=O)Nc2ccccc2C(=O)O)cc1C(=O)O` is higher in inhibition: -18.8% for the first, -12.9% for the second.

Compared with `CCOC(=O)c1ccc(N2C(=O)C(CC(N)=O)N(CCc3ccc(OC)c(OC)c3)C2=S)cc1` (stereo unspecified), `COc1ccc(C2CC(c3ccc([N+](=O)[O-])cc3)=NN2C(=O)c2ccccc2)cc1OC` (stereo unspecified) is lower in inhibition: 3.53% for the first, -4.95% for the second.

First: CC(C)c1ccc(NC(=O)CNS(=O)(=O)c2ccc(F)cc2)cc1
Second: CC(=O)C1=C(O)C(=O)N(Cc2cccnc2)C1c1ccc(C(C)C)cc1 (stereo unspecified)
The inhibition of the first is higher: 3.93% for the first, 0.222% for the second.

First: CCOc1ccc2oc(-c3ccccc3)c(C(=O)O)c2c1
Second: CCc1oc2ccccc2c1C(=O)c1cc(Br)c(O)c(Br)c1
The inhibition of the first is higher: -1.63% for the first, -13.4% for the second.

First: Cc1cccc(-n2c(Cc3ccccc3)n[nH]c2=S)c1
Second: COc1ccc2c(=O)c(-c3cnn(-c4ccccc4)c3)c(C)oc2c1
The inhibition of the first is higher: -6.53% for the first, -8.23% for the second.

Going from `NCCOc1ccccc1OCCN` to `CC1CCN(CCOCCOc2ccccc2Br)CC1`, the inhibition falls from 2.09% to -6.71%.

First: O=C(OCC1OC2OC3(CCCCC3)OC2C2OC3(CCCCC3)OC12)c1ccccc1 (stereo unspecified)
Second: CCOc1ccc(C(=O)NCC2(c3ccccc3)CCOCC2)cc1
The inhibition of the first is lower: -6.56% for the first, -5.73% for the second.

First: COC1(C)CC2C(CC1OC(=O)c1cc([N+](=O)[O-])cc([N+](=O)[O-])c1)C2(C)C (stereo unspecified)
Second: Cc1ccc2c(c1)C(O)(C1COC(C)(C)CC1=O)C(=O)N2C (stereo unspecified)
The inhibition of the first is higher: 2.54% for the first, -1% for the second.

Compared with `COc1ccc2c(c1)[N+](C)(C)C(C)(C)C=C2C`, `COc1cccc2c(O)cc(=O)n(C)c12` is higher in inhibition: 2.05% for the first, 6.83% for the second.

Going from `CC(=O)OCC#CCSc1nc2ccccc2n1C` to `O=C(OCCNC(=O)c1ccc2ccccc2n1)c1ccc(F)cc1`, the inhibition rises from -0.59% to 3.05%.

First: CC(C)COCC1CC2(CC(C)(c3csc(N)n3)OC2=O)C(=O)O1 (stereo unspecified)
Second: CCOC(=O)c1cc2c(nc1N)CC(C)(CC)OC2 (stereo unspecified)
The inhibition of the first is higher: -11.3% for the first, -11.6% for the second.

Going from `COc1cc(C2NCCc3c2[nH]c2ccccc32)ccc1OC(C)C` (stereo unspecified) to `COc1cccc(=O)c2c(C)n(CC(=O)c3ccccc3)c(C)c12`, the inhibition falls from 1.55% to -138%.

Going from `CC12CN3CC(C)(CN(C1)C3c1ccc(Br)cc1O)C2` (stereo unspecified) to `CC(=O)N1CC2(C)CN(C(C)=O)CC(C)(C1)C2`, the inhibition rises from -9.4% to -4.54%.

Compared with `Cc1ccc2c(c1)C1(C(=O)N2)N2CCCC2C(C(=O)c2ccc3ccccc3c2)C12C(=O)Nc1ccccc12` (stereo unspecified), `CN1C(=O)NC(c2ccc(O)cc2)C2=C1CN(c1cccc3ccccc13)C2=O` (stereo unspecified) is lower in inhibition: 8.82% for the first, -2.34% for the second.

Going from `COc1ccc(-c2noc(-c3ccccc3-c3ccccc3)n2)cc1` to `Cc1nc(N[C@@H](Cc2c[nH]c3ccccc23)C(=O)O)c2oc3ccccc3c2n1`, the inhibition falls from 2.09% to -19.8%.

Going from `O=C(CS(=O)(=O)Cc1ccccc1)NCc1ccc2c(c1)OCO2` to `CC(=O)N(CCC(Cc1ccccc1)c1ccc2c(c1)OCO2)Cc1ccc(Cl)cc1` (stereo unspecified), the inhibition rises from 1.08% to 16.3%.

First: CC(CN1c2ccccc2Sc2ccccc21)N(C)C (stereo unspecified)
Second: CN(C)CCOC(c1ccccc1)c1ccccc1 (tested in a mixture with another compound)
The inhibition of the first is higher: 7.73% for the first, 0.693% for the second.

Compared with `COC(=O)C1=CN(Cc2cccs2)C=C(C(=O)OC)C1c1cccc(Cl)c1`, `COC(=O)c1ccc(=O)n(Cc2ccco2)c1` is lower in inhibition: 11.7% for the first, -5.57% for the second.

First: CC(=O)C1=C(NC(=O)c2ccc(C(F)(F)F)cc2)C[C@@H]2[C@H]1C2(C)C
Second: COc1ccc(CNC(=O)C2CCN(C(=O)[C@@H](CC(C)C)NC(=O)OC(C)(C)C)CC2)cc1
The inhibition of the first is higher: 4.2% for the first, 2.06% for the second.

Going from `CN(C)c1ccc(C(CN)c2c[nH]c3ccccc23)cc1` (stereo unspecified) to `CSc1cccc(NC(=O)/C=C/c2ccccc2)c1`, the inhibition rises from -2.21% to 5.27%.

Compared with `O=[N+]([O-])c1cc(/C=N/n2cnnc2)ccc1N1CCCC1`, `COc1ccc(S(=O)(=O)N2CCN(C(=O)COc3ccc4c(C)cc(=O)oc4c3)CC2)cc1` is lower in inhibition: -0.23% for the first, -4% for the second.

Going from `N/C(=N\OC(=O)c1ccc(Br)o1)c1ccccn1` to `CCOC(=O)c1cnc2ccc(C(=O)OC)cc2c1Nc1ccc2c(c1)OCCO2`, the inhibition rises from -4.88% to 0.862%.

First: O=C(CCC(=O)NCCO)NCCO
Second: CC1=C/C(=N\N=C2\NC(=O)C(CC(=O)Nc3ccccc3F)S2)CC(C)(C)C1 (stereo unspecified)
The inhibition of the first is higher: 4.45% for the first, -3.25% for the second.

`CC1(C)CC(NCc2ccccc2)CCO1` (stereo unspecified) showed an inhibition of -6.22%.

For `CSc1ccc2c(c1)N(CCC1CCCCN1C)c1ccccc1S2` (stereo unspecified), the inhibition was 61.6% (active).
With `CCCCc1oc2ccccc2c1C(=O)c1cc(I)c(OCCN(CC)CC)c(I)c1` the inhibition was 72.2% (active).
`CCCCOc1cc(C(=O)NCCN(CC)CC)c2ccccc2n1` was tested, and the inhibition was 8.91% and -1.38%.
